Rows were chosen to be rich in hits. Some 15% of all compounds tested hit in one or more screens of this group.
HCV inh = qHTS Assay for Inhibitors of Hepatitis C Virus (HCV) | Huh7.5.1 HCVcc-Cre infection, luciferase reporter, 44 h | Potency, µM (titrated, usually from 41.8 µM), usual class: inhibitors | 340,000 tested, 3.4% active
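Compounds are dispensed onto cells plated 4 h earlier at 1,000 per well, with HCVcc-Cre virus (about 0.5 moi) added next. Following 44 h of culture, luminescent signal is measured for 15 sec after 15 min with substrate at room temperature.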
Pf growth 96h = Primary qHTS for delayed death inhibitors of the malarial parasite plastid, 96 hour incubation | Potency, µM (titrated, usually from 28.7 µM), usual class: inhibitors | 320,000 tested, 6.9% active | P. falciparum luciferase reporter growth, 96 h
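Erythrocytes infected with luciferase-expressing P. falciparum were dispensed at 2% hematocrit and 0.05% parasitemia (final), then incubated with compounds 96 hours at 37 C in 5% CO2. Luminescence after detection reagent addition reported growth.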
HCMV inh = qHTS Assay for inhibitors of the human cytomegalovirus (HCMV). 410,000 tested, 4.5% active. activity change, negative = inhibition, % at 57.5 µM. AID 1259415, 2018. HFF cells, HCMV-luciferase reporter, 72 h; stronger effect = lower value; in the data active means activity change below about -60%; inconclusive means no clear call, values can overlap the other calls; inactive means above about -39%
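Two-dose cell screen: HFF monolayers treated with compounds and infected with luciferase-expressing HCMV at 1 PFU/cell, 72 h at 37C, then lysed for luciferase measurement.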
Sm TGR inh = qHTS Assay for the Inhibitors of Schistosoma Mansoni Peroxiredoxins; Schistosoma mansoni thioredoxin glutathione reductase (TGR), Q962Y6; purified TGR, DTNB reduction, TNB absorbance 405 nm; Potency, µM (top dose mostly 114 µM), usual class: inhibitors; 360,000 tested, 3% active; AID 485364, 2010; further: nearly all actives have a fitted effect of over 60% in size
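First, TGR (20 nM dispensed) and NADPH were mixed with compound. Second, a 15 min room-temperature incubation followed. Third, further NADPH and then DTNB were added to start the reaction. Finally, TNB absorbance was monitored kinetically.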
Pf growth 48h = Primary qHTS for delayed death inhibitors of the malarial parasite plastid, 48 hour incubation. P. falciparum luciferase growth in erythrocytes, 48 h. Potency, µM (top dose mostly 28.7 µM), actives largely listed as inhibitors. 310,000 tested, 5.9% active. AID 504832, 2011
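Luciferase-expressing P. falciparum in infected erythrocytes (2% hematocrit, 0.1% parasitemia final) in RPMI 1640/0.5% Albumax were exposed to compound for 48 hours at 37 C, 5% CO2; growth read as luminescence.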
SARS PLP yeast = qHTS of Yeast-based Assay for SARS-CoV PLP; AID 485353, 2010; 330,000 tested, 0.19% active; S. cerevisiae expressing SARS-CoV PLpro, growth rescue; Potency, µM (titrated, usually from 32.9 µM), usual class: activators; calls by dose curve; further: nearly all actives have a fitted effect of over 55% in size
Of the large screens only hits and unclear results are named; the others gave an inactive call. Unless noted, the call rests on the fitted dose curve; in most records, active means well fitted curve in the direction sought with a large enough effect; inconclusive means small, poorly fitted or top-dose-only effect, or another doubt; inactive means no such curve, though single readings can be large; an effect the other way counts as inactive or inconclusive.

O=C(Nc1nc(-c2ccccc2)cs1)c1ccccc1NS(=O)(=O)c1ccc(F)cc1	HCV inh inconclusive, Pf growth 96h 3.7µM, HCMV inh -100, Pf growth 48h 13µM
Cc1ccc(-c2c(C(=O)NCCc3ccccc3)oc(=O)c3ccccc23)cc1	none (no result: HCV inh, Pf growth 96h, Pf growth 48h, SARS PLP yeast)
CC(C)C1CCC(C(=O)N[C@H](Cc2ccccc2)C(=O)O)CC1 (stereo partly specified)	none (no result: HCV inh, Pf growth 96h, HCMV inh, Pf growth 48h)
O=C(Cn1c(=S)[nH]c2ccccc2c1=O)N1CCC2(CC1)OCCO2	none
CCCCCCSc1cc(-c2nc3ccc(C)cn3c2NCCCC)ccc1OC	none (no result: Pf growth 96h, Sm TGR inh, Pf growth 48h)
CC(C)C(=O)NC(c1ccco1)c1ccc2cccnc2c1O (stereo unspecified)	HCV inh 4µM, HCMV inh -102, Pf growth 48h 2.1µM, SARS PLP yeast inconclusive
Cc1ccc(NC(=S)NNC(=O)c2c(Cl)c(C)nn2C)cc1	Pf growth 96h inconclusive, HCMV inh -73
Cc1cc([N+](=O)[O-])ccc1NC(=O)CN1C2CCC1CC(NC(=O)NC13CC4CC(CC(C4)C1)C3)C2 (stereo unspecified)	HCV inh 2.51µM, HCMV inh inconclusive, Pf growth 48h 10.4µM
CC(CC(=O)N1CCc2ccccc21)S(=O)(=O)c1ccc2c(c1)NC(=O)CO2 (stereo unspecified)	Pf growth 96h 10µM
Cc1cc(=O)[nH]c2c(C)cc(S(=O)(=O)N3CCOCC3)cc12	none (no result: Pf growth 96h, Sm TGR inh, Pf growth 48h, SARS PLP yeast)
CN1[C@H]2CC(OC(=O)[C@H](CO)c3ccccc3)C[C@H]1[C@H]1O[C@H]12 (stereo partly specified)	none (no result: HCV inh, HCMV inh, Sm TGR inh, SARS PLP yeast)
COc1cc(O)c(C(CC(=O)N2CCN(c3ccccc3)CC2)c2ccc(N(C)C)cc2)c(OC)c1 (stereo unspecified)	HCV inh inconclusive, Pf growth 96h 12µM, Pf growth 48h inconclusive
COCCCN1C(=O)C(CC(=O)NCc2ccco2)CC(C(=O)N(C(C)C)C(C)C)=C1C (stereo unspecified)	none (no result: HCV inh, Pf growth 96h, Sm TGR inh, Pf growth 48h, SARS PLP yeast)
Cc1cc(C)c(C(=O)CSC2=NC(N)=C(C#N)C3(CCCCC3)C2C(N)=O)cc1C (stereo unspecified)	Pf growth 96h inconclusive, HCMV inh -67 (no result: HCV inh, Pf growth 48h)
COC1CC2C=C(C)C=CC=CC(=O)NC(c3ccccc3)CC=CCCC(O)CC(=O)C2=C1O (stereo unspecified)	HCMV inh -100 (no result: HCV inh, Pf growth 96h, Sm TGR inh, Pf growth 48h, SARS PLP yeast)
Fc1ccc(NC(=S)Nc2ccc(Cl)cc2)cc1	HCMV inh -78, Sm TGR inh inconclusive
CCCCCn1c(C(C)NC(=O)c2ccccc2)nc2ccccc21 (stereo unspecified)	none (no result: HCV inh, Pf growth 96h, Pf growth 48h, SARS PLP yeast)
O=C(Nc1ccc(N2CCOCC2)c(S(=O)(=O)Nc2ccccc2Cl)c1)c1ccccc1	HCV inh inconclusive, Pf growth 96h inconclusive, Pf growth 48h 10µM
C=C1C(=O)OC2C1CCC(C)C1C=CC(=O)C12C (stereo unspecified)	HCV inh inconclusive, HCMV inh -96.8 (no result: Pf growth 96h, Sm TGR inh, Pf growth 48h, SARS PLP yeast)
COc1ccc(NC(=O)CSc2nn3c(=O)c(C)nnc3s2)cc1	Pf growth 96h 12µM, Pf growth 48h inconclusive
O=C1c2cccc3cccc(c23)C(=O)N1CC1CCN(CC(O)COc2ccc3ccccc3c2)CC1 (stereo unspecified)	HCV inh 7.94µM
O=C(CNc1cccc(S(=O)(=O)N2CCCC2)c1)Nc1cccc(C(F)(F)F)c1	HCV inh inconclusive (no result: Pf growth 96h, Sm TGR inh, Pf growth 48h)
Cn1c(=O)cc(SCC(=O)NCCc2ccc(Cl)cc2)c2cc(Cl)ccc21	none (no result: HCV inh, Pf growth 96h, Pf growth 48h, SARS PLP yeast)
CN(C)CCNC(=O)C1(O)c2cc(Br)ccc2NC(=O)N1c1ccc(Cl)cc1 (stereo unspecified)	none
CSc1ccccc1NC(=O)c1cc(S(=O)(=O)N(C)C)ccc1N1CCCC1	Pf growth 96h inconclusive, Pf growth 48h inconclusive

Source: PubChem
